BaF3 tox: counter-screen for JAK2V617F inhibitors: parental Ba/F3 viability inhibitors; CellTiter-Glo ATP luminescence; inhibition, % at 5.6 µM; 220,000 compounds, 1.1% hits;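 active = inhibition above a per-campaign cutoff, the mean inhibition of all tested compounds plus 3 SD, cut at about 27% in these data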;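 also: 0% = DMSO wells and 100% = JAK Inhibitor I control wells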
APP 5UTR inh: APP translation inhibition; SH-SY5Y APP 5'UTR-luciferase reporter, luminescence; inhibition, % at 2 µM; 190,000 compounds, 0.82% hits; AID 1285;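 active = inhibition above a set limit, derived from the sample mean plus 3 SD, cut at about 45% in these data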
KLF5 inhibitor: kruppel-like factor 5 inhibition; 290,000 compounds, 0.23% hits; DLD-1 KLF5 promoter-luciferase reporter, luminescence; inhibition, % at 5 µM;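 active = inhibition above a per-plate limit of that plate's mean compound inhibition plus 3 SD, cut at about 60% in these data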;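 also: 0% = DMSO wells and 100% = LY294002 at 200 µM; higher means less KLF5 promoter-driven luciferase light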
Ba/F3 V617F tox: loss of viability in JAK2V617F-driven Ba/F3 cells. AID 1446. Ba/F3 EpoR-JAK2V617F viability, ATP luminescence. 220,000 compounds, 1.1% hits. inhibition, % at 5.6 µM;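 active = inhibition above the campaign mean plus 3 SD over all tested compounds, cut at about 24% in these data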;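 also: cytokine-independent growth of Ba/F3 cells driven by EpoR plus mutant JAK2; 0% = DMSO-treated cells and 100% = JAK inhibitor I control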
IEC-6 tox: IEC-6 cytotoxicity, counter-screen for KLF5 inhibitors | luminescence viability | inhibition, % at 5 µM | 290,000 compounds, 0.78% hits;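 also: 0% = plate median of test compound wells and 100% = cytotoxic reference compound wells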
BaF3 parental 2: counter-screen for JAK2V617F inhibitors: parental Ba/F3 viability inhibitors | 580 compounds, 31% hits | CellTiter-Glo luminescence; cells kept alive by added IL-3 | AID 1520 | shares compounds with Ba/F3 V617F tox | inhibition, % at 5.6 µM;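 active = cell growth inhibition above the hit limit set in the earlier mutant JAK2 cell screen, cut at about 27% in these data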;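 also: plate controls were DMSO-treated cells for no effect and JAK Inhibitor I control wells for full effect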
JAK2V617F conf: Ba/F3 EpoR-JAK2V617F viability loss, confirmation; AID 1521; CellTiter-Glo luminescence; shares compounds with Ba/F3 V617F tox; 580 compounds, 66% hits; inhibition, % at 5.6 µM;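 active = mean inhibition above the hit cutoff derived in the earlier primary screen, cut at about 25% in these data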;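 also: 0% = DMSO-treated cells and 100% = JAK inhibitor I control wells; higher means lower luminescence from reduced cell ATP and viability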
IEC-6 cytotox cf: IEC-6 cytotoxicity, confirmation assay. shares compounds with IEC-6 tox. IEC-6 rat intestinal epithelial viability, luminescence. inhibition, % at 5 µM. 1,900 compounds, 63% hits;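 also: 0% = vehicle and 100% = reference cytotoxic drug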
Numbers without * were called inactive. A selection: hits, their analogues and other compounds. The true share with any hit is near 1.9%. Rule as the data show it, unless noted: active = inhibition above about 22%; inactive = the rest.

`COc1ccc(C(CNc2ccc(C(F)(F)F)cn2)N(C)C)cc1OC` (stereo not given) gave KLF5 inhibitor 5 and IEC-6 tox 10.
O=C(NC(NC(=S)N1CCOCC1)C(Cl)(Cl)Cl)c1ccc(Cl)cc1 (stereo not given) was read as BaF3 tox -1, APP 5UTR inh 10, KLF5 inhibitor 11, Ba/F3 V617F tox 30*, IEC-6 tox 24*, BaF3 parental 2 31*, JAK2V617F conf 60* and IEC-6 cytotox cf 31*.
For COc1ccc(/C=N/NC(=O)c2cccnc2)cc1COc1ccc([N+](=O)[O-])c(C)c1 the results were BaF3 tox 18, KLF5 inhibitor 57, Ba/F3 V617F tox 25*, IEC-6 tox 45*, BaF3 parental 2 47*, JAK2V617F conf 93* and IEC-6 cytotox cf 43*.
Screening COc1cccc2[nH]c3c(=O)[nH]cnc3c12 returned KLF5 inhibitor -18 and IEC-6 tox -2.
Screening COc1cccc(/C=N/NC(=O)c2[nH]nc3c2CCc2ccccc2-3)c1 returned BaF3 tox -1, KLF5 inhibitor 27, Ba/F3 V617F tox 29*, IEC-6 tox 23*, BaF3 parental 2 44*, JAK2V617F conf 92* and IEC-6 cytotox cf 43*.
C=CCn1c(-c2ccc(S(=O)(=O)N3CCOCC3)cc2)csc1=Nc1ccccc1 was read as BaF3 tox -1, APP 5UTR inh -4, KLF5 inhibitor -18, Ba/F3 V617F tox -2 and IEC-6 tox -4.
`COC(=O)c1nn(-c2ccc(OC)cc2)c(=O)cc1O` gave BaF3 tox 7, APP 5UTR inh 4, KLF5 inhibitor 9, Ba/F3 V617F tox 0 and IEC-6 tox 0.
For O=C(CCC1CCCC1)Nc1ccc(C(=O)NCc2cccnc2)cc1 the results were BaF3 tox 20, APP 5UTR inh 29, KLF5 inhibitor -21, Ba/F3 V617F tox 31*, IEC-6 tox 85*, BaF3 parental 2 30*, JAK2V617F conf 100* and IEC-6 cytotox cf 46*.
Screening CCN(CC)S(=O)(=O)c1ccc(=O)[nH]c1 returned BaF3 tox 5, APP 5UTR inh -22, KLF5 inhibitor -45, Ba/F3 V617F tox -6 and IEC-6 tox -4.
Screening C=C(C)CCC(C)N1CCC(n2nccc2NC(=O)CCOc2ccccc2)CC1 (stereo not given) returned KLF5 inhibitor -29 and IEC-6 tox -7.
O=C(COc1ccccc1Cl)Nc1nnc(S(=O)(=O)N2CCCC2)s1 was read as KLF5 inhibitor -24 and IEC-6 tox 4.
For CC(=O)Cc1cc(O)c2ccccc2c1OC(=O)c1ccccc1 the results were BaF3 tox -4, APP 5UTR inh -7, KLF5 inhibitor -12, Ba/F3 V617F tox 28*, IEC-6 tox 55*, BaF3 parental 2 28*, JAK2V617F conf 41* and IEC-6 cytotox cf -9.
O=C(Nc1ccc2ccccc2c1)c1cnccn1 was read as BaF3 tox 8, APP 5UTR inh -157, KLF5 inhibitor -196, Ba/F3 V617F tox 3 and IEC-6 tox 1.
Screening O=C(Nc1ccc(-c2nc3ccc(NC(=O)c4cccs4)cc3[nH]2)cc1)c1cccs1 returned BaF3 tox 102*, APP 5UTR inh 15, KLF5 inhibitor -82, Ba/F3 V617F tox 98*, IEC-6 tox 53* and IEC-6 cytotox cf 43*.
`CC(=O)OC[C@H]1O[C@@H](n2ncc(=O)[nH]c2=O)[C@H](OC(C)=O)[C@@H]1OC(C)=O` gave BaF3 tox 26, APP 5UTR inh -7, KLF5 inhibitor 47, Ba/F3 V617F tox 61*, IEC-6 tox 39*, BaF3 parental 2 53*, JAK2V617F conf 75* and IEC-6 cytotox cf 22*.
For O=C1C=CC(=O)N1CCCCCCN1C(=O)C=CC1=O the results were BaF3 tox -1, APP 5UTR inh 95*, KLF5 inhibitor -5, Ba/F3 V617F tox 72*, IEC-6 tox 24*, BaF3 parental 2 96*, JAK2V617F conf 80* and IEC-6 cytotox cf 2.
